Source: PubChem
Giardia kill: Giardia lamblia killing; Giardia lamblia trophozoite viability; activity change, % at 7.66 µM, hits read low; 0.15% of 340,000 active; AID 540267; in the data active = activity change below about -80%; inconclusive = between about -30% and that limit;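 also: parasites exposed to compound for two days anaerobically before the ATP read; % is scaled to controls: 0 for no effect and ±100 for the full control effect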
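Anaerobic 48 hrs incubation at 37 deg C of 100 trophozoites/well with test compounds; ATPLite 1-Step luminescence, 15-30 min RT, reports cellular ATP as viability.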
NPSR antag: antagonists of human neuropeptide S receptor cAMP signaling; CHO-NPSR cells, cAMP TR-FRET, antagonist mode; 1% of 220,000 active; Potency, µM (highest dose often 38.3 µM), without a hit: at the top dose activity change, negative = inhibition, actives largely listed as inhibitors; AID 1461; also: potency is read from the fitted curve at half-maximal effect; % is scaled to controls: 0 for no effect and ±100 for the full control effect; nearly all actives have a fitted effect of over 50% in size
RXFP1 ag: activates the human relaxin receptor RXFP1; Potency, µM (highest dose often 57.5 µM), without a hit: at the top dose activation, actives largely listed as activators; HEK293T-RXFP1 cAMP TR-FRET, 30 min; response scale: percent of porcine relaxin response, buffer zero; AID 2676; 0.3% of 370,000 active; also: potency is read from the fitted curve at half-maximal effect; % is scaled to controls: 0 for no effect and ±100 for the full control effect; nearly all actives have a fitted effect of over 60% in size
Target sequence (Q9HBX9 whole entry, looked up): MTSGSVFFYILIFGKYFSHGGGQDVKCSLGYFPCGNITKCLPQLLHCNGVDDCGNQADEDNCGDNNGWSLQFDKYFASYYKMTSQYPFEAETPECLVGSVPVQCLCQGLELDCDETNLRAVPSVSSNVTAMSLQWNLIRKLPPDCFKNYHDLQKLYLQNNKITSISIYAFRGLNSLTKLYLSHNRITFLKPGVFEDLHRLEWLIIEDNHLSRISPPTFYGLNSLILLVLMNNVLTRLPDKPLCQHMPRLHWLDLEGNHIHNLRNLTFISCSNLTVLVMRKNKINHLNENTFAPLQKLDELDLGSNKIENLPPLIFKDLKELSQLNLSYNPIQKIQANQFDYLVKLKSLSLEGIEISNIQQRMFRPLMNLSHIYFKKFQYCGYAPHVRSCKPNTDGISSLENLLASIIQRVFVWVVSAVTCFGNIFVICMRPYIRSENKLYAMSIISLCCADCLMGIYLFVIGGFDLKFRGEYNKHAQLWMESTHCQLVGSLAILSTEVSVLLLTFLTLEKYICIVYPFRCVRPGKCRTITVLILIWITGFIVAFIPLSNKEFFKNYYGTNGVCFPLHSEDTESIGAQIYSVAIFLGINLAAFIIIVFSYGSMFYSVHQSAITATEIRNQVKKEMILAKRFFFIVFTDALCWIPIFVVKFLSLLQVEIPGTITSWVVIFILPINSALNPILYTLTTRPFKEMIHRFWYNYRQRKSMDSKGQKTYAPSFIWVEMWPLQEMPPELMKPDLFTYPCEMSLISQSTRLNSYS
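cAMP rise read by TR-FRET after 30 min, 37C compound exposure (up to 58 uM) in RXFP1-transfected HEK293 cells with Ro 20174 present. EC50 from Hill-equation fits, with 29 nM porcine relaxin as 100% and buffer as basal.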
RXFP1 antagonist: antagonists of human relaxin receptor RXFP1; Q9HBX9; HEK293-RXFP1, relaxin-stimulated cAMP HTRF, 30 min; hits give low values; activity change, negative = inhibition, % at 57.5 µM; 0.59% of 350,000 active;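 active = activity change of -60% or lower, but not beyond a set lower limit; inconclusive = change between -60% and -40%, or beyond the set limit; inactive = change above -40%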; also: % is scaled to controls: 0 for no effect and ±100 for the full control effect
BRCA1 expr up: increases BRCA1 expression; 1.1% of 380,000 active; Potency, µM (doses to about 46.1 µM), for the others: at the highest dose activation, most hits filed as activators; MCF7-BRCA1-FFLuc reporter, luminescence, 48 h; response scale: scaled: vehicle 0%, 10 µM genistein 100%; also: potency is read from the fitted curve at half-maximal effect; nearly all actives have a fitted effect of over 80% in size
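MCF7-BRCA1-FFLuc, 2000 cells/well; 2 h attach, 37 °C/5% CO2; compound 48 h; luciferase substrate 15 min; luminescence end-point. Norm. to genistein 10 microM max activation and DMSO; concentration-response curves fitted.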
IL-2 act: activates IL-2 in a cell-based reporter assay; IL-2 activation reporter assay, cell-based qHTS; stimulated with anti-CD3/CD4/CD28 beads; in transgenic mouse T cells; activation, % (series mostly up to about 46 µM); 0.065% of 360,000 active; AID 652025; in the data active = activation above about 50%; inconclusive = mostly about 30% to 49%; also: 0% is about no effect
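Readout is EGFP and DsRed signal by fluorescent plate cytometry after 18 h at 37 degrees C. Transgenic mouse T cells (750/well) received compound for 60 min before bead stimulation (anti-CD3, anti-CD4, anti-CD28); memory T cells served as non-tolerant control.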
Numbers without * were called inactive; u = inconclusive; x = not tested or not shown; [ ] = another dose, or the depositor's remark. An excerpt weighted towards active compounds, which were near 1.9% of everything screened. Unless noted, calls follow the shape of the dose curve; as a rule, active = well fitted curve in the direction sought with a large enough effect; inconclusive = small, poorly fitted or top-dose-only effect, or another doubt; inactive = no such curve, though single readings can be large; an effect the other way counts as inactive or inconclusive.

SMILES | Giardia kill | NPSR antag | RXFP1 ag | RXFP1 antagonist | BRCA1 expr up | IL-2 act
Nc1c(C(=O)Nc2ccc3c(c2)OCCO3)nnn1Cc1cccc(Cl)c1 | u | x | 0% | 6 | 3.2µM* | 0
Cc1ccc2nsnc2c1NC(=O)c1ccc([N+](=O)[O-])o1 | -85* | x | 1% | -5 | -93% | 1
O=[N+]([O-])c1ccc(-c2nc3ccc([N+](=O)[O-])cc3[nH]2)cc1 | -2 | -1%[46.1 µM] | 15% | 2 | -24% | 0
COc1cc(/C=C2\C(=O)ON=C2c2ccccc2)cc(Cl)c1O | -1 | 7.9µM* | 1% | -6 | -13% | 1
Cc1ccc(C2C(C(=O)c3cccs3)=C(O)C(=O)N2c2nnc(C)s2)cc1 (configuration not stated) | 16 | -55% | 20µM* | -1 | 23% | 6
Cc1cnc([N+](=O)[O-])n1CCOC(=O)NC(=O)c1ccc(C(F)(F)F)cc1 | -91* | 9% | 0% | -2 | 2% | 0
CC(C)(C)c1ccc(C(=O)NC(=S)N2CCOCC2)cc1 | -4 | x | 6% | 12 | 10µM* | -1
CCOC(=O)N/N=C\c1ccc(OC/C=C/c2ccccc2)cc1 | -14 | x | -2% | 1 | 8.9µM* | -3
COc1ccc(CCNC(=O)c2cnc3ccc(C)cn3c2=O)cc1 | x | x | 13% | -9 | x | x
Cc1cc(C2=NNC(=NCCc3ccccc3)SC2)c(C)n1CC1CCCO1 (configuration not stated) | 2 | -32% | -1% | -3 | 47% | 0
CCC(Sc1ccc2nnc(-c3cccnc3)n2n1)C(=O)OC (configuration not stated) | -9 | 20% | 14µM* | 22 | -22% | 1
NS(=O)(=O)c1ccc(CCNC(=O)c2ccc(Br)s2)cc1 | 1 | -7% | 12% | 18 | -2% | -1
O=c1oc(-c2ccccc2)nc2sc3c(c12)CCCC3 | -2 | -19%[46.1 µM] | -3% | 3 | -40% | -1
CC1Cc2ccccc2N1C(=O)COc1ccc2c(c1)OCO2 (configuration not stated) | 5 | -7% | 1% | 14 | 3.2µM* | 2
CCN1CCN(c2cc(C)c3cc(NC(=O)c4cc(OC)cc(OC)c4)ccc3n2)CC1 | 13 | -19% | -1% | 4 | 6.3µM* | -5
CCCOc1cccc(C2c3c(-c4ccccc4O)n[nH]c3C(=O)N2Cc2ccco2)c1 (configuration not stated) | x | x | 0% | -80* | x | x
C=CCn1c(N)c(C(=O)NCCC2=CCCCC2)sc1=S | -5 | 17%[46.1 µM] | -2% | 5 | 13µM* | -1
O=C(Nc1ccccc1C(=O)O)c1ccc(Br)o1 | -4 | -3%[46.1 µM] | 0% | 5 | 14µM* | 0
CCCOc1ccc(CC(=O)N/N=C\c2ccc(F)cc2)cc1 | 9 | x | 1% | -11 | -1% | -1
COc1ccc(-n2nc([N+](=O)[O-])c(=NCCc3cccc(C)c3)n2O)cc1 | -85* | 5% | -1% | 5 | 1% | -3
O=C(NN1C(=O)c2ccccc2NC1c1ccc([N+](=O)[O-])o1)c1ccccc1 (configuration not stated) | -85* | 33% | 1% | -26 | -39% | 2
COc1ccc(CCN2C(=S)N(C)C(=O)C2CC(=O)Nc2ccc(OC)cc2)cc1 (configuration not stated) | 12 | 43% | 1% | -63* | -19% | -1
O=C(NOCc1ccccc1)c1ccccc1 | -3 | x | 0% | x | 1.3µM* | -4
Cc1ccc(CSc2nnc(-c3ccccn3)n2C)cc1 | -7 | -10%[46.1 µM] | 1% | 13 | u | -1
Oc1ccc(-c2nc3ccc(Cl)cn3c2Nc2ccc(Cl)cc2)cc1 | x | x | 7% | -67* | x | x
SMILES | Giardia kill | NPSR antag | RXFP1 ag | RXFP1 antagonist | BRCA1 expr up | IL-2 act
O=C(COC(=O)/C=C/c1ccc(Cl)cc1)NC(=O)NCc1ccccc1 | 48 | x | 1% | -61* | 2% | -1
COc1cccc(C2CC(=O)Nc3c2c(=O)nc2c(C)cccn32)c1 (configuration not stated) | x | x | 7% | x | 4% | x
O=C(Nc1ccc(C(=O)O)cc1)/C(=C\C=C\c1ccccc1)NC(=O)c1cccc(Br)c1 | -12 | -22% | 0% | -33 | -36% | -2
COc1cc(C(=O)Nc2ccc3oc(-c4cccnc4)nc3c2)cc(OC)c1OC | -6 | -1% | -2% | -11 | -28% | -5
O=C(CN1CCCC1)N1c2ccccc2C=Cc2ccccc21 | -12 | 5% | -2% | 1 | 1% | 0
CN(C(=O)c1cc(-c2ccc3c(c2)OCO3)on1)c1ccccc1 | -5 | x | -1% | -3 | 2.8µM* | -3
COC(=O)c1sc(NC(=S)NNC(=O)c2c(Br)c(C)nn2C)c(C(=O)OC)c1C | -6 | x | 25µM* | 31 | -1% | -4
CN1/C(=C/c2cccc[n+]2CCO)Sc2ccccc21 | -16 | x | 1% | -19 | -18% | 2
COc1ccc(C2C(C(=O)c3ccco3)=C(O)C(=O)N2Cc2cccnc2)cc1OC (configuration not stated) | -5 | 8%[46.1 µM] | 2% | 3 | 0% | 1
Cc1ccc(-c2cccc(C3CC=CC4C3C(=O)N(Cc3ccccc3)C4c3ccc4ccccc4c3)c2)cc1 (configuration not stated) | -6 | -14% | 1% | x | 26% | 0
CCCn1c2ccccc2c2cnn(CC(=O)NCCc3cc(OC)ccc3OC)c(=O)c21 | x | x | 8% | 1 | x | x
CCOc1ccc(OCc2ccc(C(=O)NCc3cccnc3)o2)cc1 | -2 | -4%[46.1 µM] | 2% | -8 | 11µM* | 0
COc1ccc(NC(=O)Nc2ccc(F)cc2F)c(C)c1 | -8 | -11%[46.1 µM] | -2% | 2 | 18% | 0
O=C(Nc1ccc2[nH]ncc2c1)c1ccccc1Br | 7 | x | 0% | 7 | u | 0
Cc1ccc(S(=O)(=O)Nc2c(NC3CCCCC3)c3ccccc3oc2=O)cc1C | 8 | x | 0% | 6 | -19% | 0
Brc1ccc(/C=C/C=N/Nc2nc3ccccc3s2)cc1 | 7 | -12%[46.1 µM] | 0% | 2 | 8.9µM* | -3
O=c1c(-c2ccc(F)cc2)coc2cc(O)ccc12 | u | -17%[46.1 µM] | 1% | -6 | 11µM* | -2
CC(C)CN=Cc1c(O)c([N+](=O)[O-])cc2oc3c(c12)CCCC3 | -6 | u | -1% | -26 | 8% | -3
O=C(CCCCn1c(=S)[nH]c2ccsc2c1=O)NCc1ccco1 | -7 | -9%[46.1 µM] | 1% | -81* | -35% | -1
O=C1/C(=C\c2ccccn2)SC(=S)N1c1ccc(S(=O)(=O)Nc2nccs2)cc1 | 3 | -27% | 0% | -81* | -30% | -1
CC(C)(C)C(=O)Nc1nnc(CCc2ccccc2)s1 | -4 | x | 1% | 7 | 4.5µM* | 1
Oc1c(C(Nc2cccnc2)c2ccccc2F)ccc2cccnc12 (configuration not stated) | x | x | x | x | -65% | x
